# Assay results: PubChem BioAssay (EPA / NIEHS)
# Where “and” joins values, the source holds several entries; their conditions need not be identical. Equal values may be shown once. Inconclusive results are not listed. Some structures have more than one record in an assay (separate samples or runs), and their calls can disagree. Calls of active or inactive are those of the source. The calls were made as follows, unless noted: active = hit-call score of the fitted dose curve at least 0.9, where 1 is the maximum; inactive = score below 0.9.
# Key:
# [1] = target: Bile acid receptor (Homo sapiens) (UniProt Q96RI1); test: ATG_FXR_TRANS: Attagene TRANS-FACTORIAL HepG2 Assay for Farnesoid X Receptor (FXR) (AID 2282979; active = hit-call score of the fitted dose curve at least 0.9, where 1 is the maximum;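 also: hits raise reporter mRNA above DMSO so AC50 marks FXR activation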); conditions: HepG2 Attagene TRANS FXR-GAL4 reporter transcription
# Bile acid receptor (Homo sapiens), sequence (Q96RI1 whole entry, looked up, the tested form may be a part): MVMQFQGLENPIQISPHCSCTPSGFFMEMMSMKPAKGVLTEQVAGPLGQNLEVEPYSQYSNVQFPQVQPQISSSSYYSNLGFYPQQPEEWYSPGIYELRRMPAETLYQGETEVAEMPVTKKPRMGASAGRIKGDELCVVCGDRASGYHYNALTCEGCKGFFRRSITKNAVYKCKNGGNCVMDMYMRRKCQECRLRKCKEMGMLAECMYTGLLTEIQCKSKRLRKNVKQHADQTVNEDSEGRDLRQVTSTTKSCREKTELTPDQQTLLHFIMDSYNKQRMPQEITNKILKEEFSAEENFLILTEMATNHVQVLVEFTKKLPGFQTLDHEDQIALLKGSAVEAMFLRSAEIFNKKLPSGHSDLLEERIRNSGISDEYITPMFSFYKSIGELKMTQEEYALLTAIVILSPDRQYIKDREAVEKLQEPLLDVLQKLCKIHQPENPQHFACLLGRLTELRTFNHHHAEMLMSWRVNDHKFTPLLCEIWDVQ
# Summary of the method: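 HepG2 cells were transiently transfected with GAL4-UAS reporters driven by chimeric NR-Gal4 proteins and dosed for 24 h. Reporter mRNA was quantified by RT-PCR, fluorescent labelling, HpaI digestion and capillary electrophoresis, with gain of signal scored versus DMSO.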
# [2] = ATG_M_06_TRANS: Attagene TRANS-FACTORIAL HepG2 Assay for M06 Transcription Factor (Internal Marker) (AID 2282983; active = hit-call score of the fitted dose curve at least 0.9, where 1 is the maximum); conditions: HepG2 Attagene TRANS M06 internal marker reporter
# Summary of the method: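 mRNA levels of a reporter transcript, quantified as FAM fluorescence on capillary electrophoresis, served as readout. HepG2 cells expressing exogenous GAL4-chimera reporter constructs were exposed for 24 h. Gain of signal over DMSO was evaluated.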
# [3] = target: Transcriptional activator Myb (Homo sapiens) (UniProt P10242); test: ATG_Myb_CIS: Attagene CIS-FACTORIAL HepG2 Assay for human Myeloblastosis (Myb) Proto-Oncogene Transcription Factor (AID 2282986); conditions: HepG2 Attagene CIS-FACTORIAL Myb reporter transcription; actives raise or lower the signal
# Transcriptional activator Myb (Homo sapiens), sequence (P10242 whole entry, looked up): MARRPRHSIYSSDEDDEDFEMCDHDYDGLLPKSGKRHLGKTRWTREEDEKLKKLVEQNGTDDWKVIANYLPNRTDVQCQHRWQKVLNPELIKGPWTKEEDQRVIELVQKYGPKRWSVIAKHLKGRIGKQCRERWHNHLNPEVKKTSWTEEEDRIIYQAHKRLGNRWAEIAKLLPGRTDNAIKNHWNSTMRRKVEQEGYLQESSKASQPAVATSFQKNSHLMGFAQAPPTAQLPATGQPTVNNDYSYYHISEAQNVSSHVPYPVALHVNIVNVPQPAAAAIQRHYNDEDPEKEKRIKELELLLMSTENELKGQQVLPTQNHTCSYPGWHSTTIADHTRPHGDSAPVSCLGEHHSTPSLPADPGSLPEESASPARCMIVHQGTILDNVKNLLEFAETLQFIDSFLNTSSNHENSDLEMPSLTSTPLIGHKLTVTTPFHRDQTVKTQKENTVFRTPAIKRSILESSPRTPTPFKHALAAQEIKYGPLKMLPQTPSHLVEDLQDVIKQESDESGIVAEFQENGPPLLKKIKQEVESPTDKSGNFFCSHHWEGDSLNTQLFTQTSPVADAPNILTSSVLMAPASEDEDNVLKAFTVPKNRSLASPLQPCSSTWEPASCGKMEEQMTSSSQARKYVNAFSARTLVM
# Summary of the method: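 HepG2 cells were transiently transfected with cis-regulated multiple reporter transcription units reflecting endogenous Myb activity, then exposed to compound for 24 hours. Reporter mRNA was measured by RT-PCR with capillary electrophoresis; bidirectional fitting versus DMSO baseline.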
# [4] = target: Nuclear respiratory factor 1 (Homo sapiens) (UniProt Q16656); test: ATG_NRF1_CIS: Attagene CIS-FACTORIAL HepG2 Assay for human Nuclear Respiratory Factor 1 (NRF1) Orphan Gene (AID 2282987); conditions: HepG2 NRF1 cis-element reporter, Attagene multiplex; actives raise or lower the signal
# Nuclear respiratory factor 1 (Homo sapiens), sequence (Q16656 whole entry, looked up): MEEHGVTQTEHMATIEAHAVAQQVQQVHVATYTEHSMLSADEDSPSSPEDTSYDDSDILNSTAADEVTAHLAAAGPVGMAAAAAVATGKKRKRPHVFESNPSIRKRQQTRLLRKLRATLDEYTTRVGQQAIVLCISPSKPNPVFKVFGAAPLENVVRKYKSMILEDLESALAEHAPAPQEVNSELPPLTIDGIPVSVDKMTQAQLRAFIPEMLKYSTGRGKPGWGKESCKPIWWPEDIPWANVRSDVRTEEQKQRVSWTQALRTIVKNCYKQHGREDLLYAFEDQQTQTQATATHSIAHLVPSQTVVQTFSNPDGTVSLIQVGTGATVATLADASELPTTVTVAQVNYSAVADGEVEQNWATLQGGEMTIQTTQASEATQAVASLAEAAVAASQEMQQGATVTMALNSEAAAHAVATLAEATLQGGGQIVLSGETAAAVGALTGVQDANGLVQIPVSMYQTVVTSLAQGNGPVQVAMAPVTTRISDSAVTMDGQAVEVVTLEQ
# Summary of the method: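 HepG2 cells transiently transfected with multiple reporter transcription units under cis-regulatory promoter control, so endogenous transcription-factor activity is read. After 24 h compound exposure, reporter mRNA quantified by RT-PCR, fluorescent labelling, HpaI digestion and capillary electrophoresis; bidirectional fitting versus DMSO.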
# [5] = ATG_NFI_CIS: Attagene CIS-FACTORIAL HepG2 Assay for human Nuclear Factor I (NFI) (AID 2282989); conditions: HepG2 cis-regulatory reporter, NFI response element transcription; actives raise or lower the signal
# Summary of the method: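 After transient transfection of HepG2 with cis-promoter reporter constructs and 24 h dosing, RNA is reverse-transcribed, amplified, 6-FAM end-labelled and HpaI-digested before capillary analysis. Bidirectional curve fitting against DMSO.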
# [6] = target: Myc proto-oncogene protein (Homo sapiens) (UniProt P01106); test: ATG_Myc_CIS: Attagene CIS-FACTORIAL HepG2 Assay for human Myelocytomatosis (Myc) Proto-Oncogene Transcription Factor (AID 2282990); conditions: HepG2, Attagene cis-reporter transcription factor activity; actives raise or lower the signal
# Myc proto-oncogene protein (Homo sapiens), sequence (P01106 whole entry, looked up, the tested form may be a part): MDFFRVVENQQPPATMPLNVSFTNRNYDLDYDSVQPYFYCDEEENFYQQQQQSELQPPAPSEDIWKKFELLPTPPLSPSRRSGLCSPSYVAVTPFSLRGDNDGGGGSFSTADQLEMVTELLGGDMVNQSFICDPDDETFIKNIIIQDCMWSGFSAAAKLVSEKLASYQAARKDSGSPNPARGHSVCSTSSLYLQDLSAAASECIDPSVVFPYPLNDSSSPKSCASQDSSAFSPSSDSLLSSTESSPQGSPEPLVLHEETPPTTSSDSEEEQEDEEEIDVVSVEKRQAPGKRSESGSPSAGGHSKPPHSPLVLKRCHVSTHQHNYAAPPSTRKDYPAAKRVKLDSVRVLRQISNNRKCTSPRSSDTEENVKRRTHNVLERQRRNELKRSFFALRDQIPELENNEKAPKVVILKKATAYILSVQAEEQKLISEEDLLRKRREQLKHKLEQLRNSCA
# Summary of the method: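 After 24 h chemical treatment of HepG2 cells carrying multiplexed cis-regulated reporter constructs, reporter transcripts quantified by RT-PCR and capillary electrophoresis of fluorescent fragments. Gain or loss fitted against DMSO baseline.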
# [7] = ATG_NF_kB_CIS: Attagene CIS-FACTORIAL HepG2 Assay for human Nuclear Factor Kappa B (NF-kB) (AID 2282991); conditions: HepG2 Attagene cis-factorial NF-kB reporter mRNA; actives raise or lower the signal
# Summary of the method: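 HepG2 cells transiently transfected with multiplexed cis-element reporter units measuring endogenous transcription factor activity; reporter mRNA read 24 h after dosing by RT-PCR, fluorescent labelling, HpaI digestion and capillary electrophoresis. Bidirectional fit against DMSO baseline.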
# [8] = ATG_NRF2_ARE_CIS: Attagene CIS-FACTORIAL HepG2 Assay for human Nuclear Factor Erythroid 2 Related Factor 2 (NFR2) response to Antioxidant Response Elements (ARE) (AID 2282992); conditions: HepG2 Attagene ARE/NRF2 reporter, transcription factor activity; actives raise or lower the signal
# Summary of the method: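 Endogenous transcription factor activity read out as reporter transcript levels (RT-PCR plus capillary electrophoresis, fluorescence) in transiently transfected HepG2 cells. Measured at 24 h after dosing; gain or loss of signal fitted versus DMSO.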
# [9] = ATG_Oct_MLP_CIS: Attagene CIS-FACTORIAL HepG2 Assay for human Octamer-Binding Transcription Factor (Oct) (AID 2282993); conditions: HepG2 Attagene cis-factorial Oct reporter, mRNA; actives raise or lower the signal
# Summary of the method: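 Cells of the HepG2 line express promoter-controlled reporter sequences whose mRNA levels, after 24 h treatment, are measured by RT-PCR and capillary electrophoresis. Increases and decreases are scored relative to DMSO.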
# [10] = target: Cellular tumor antigen p53 (Homo sapiens) (UniProt P04637); test: ATG_p53_CIS: Attagene CIS-FACTORIAL HepG2 Assay for human p53 Transcription Factor (AID 2282994); conditions: HepG2 p53 cis-element reporter, Attagene mRNA; actives raise or lower the signal
# Cellular tumor antigen p53 (Homo sapiens), sequence (P04637 whole entry, looked up): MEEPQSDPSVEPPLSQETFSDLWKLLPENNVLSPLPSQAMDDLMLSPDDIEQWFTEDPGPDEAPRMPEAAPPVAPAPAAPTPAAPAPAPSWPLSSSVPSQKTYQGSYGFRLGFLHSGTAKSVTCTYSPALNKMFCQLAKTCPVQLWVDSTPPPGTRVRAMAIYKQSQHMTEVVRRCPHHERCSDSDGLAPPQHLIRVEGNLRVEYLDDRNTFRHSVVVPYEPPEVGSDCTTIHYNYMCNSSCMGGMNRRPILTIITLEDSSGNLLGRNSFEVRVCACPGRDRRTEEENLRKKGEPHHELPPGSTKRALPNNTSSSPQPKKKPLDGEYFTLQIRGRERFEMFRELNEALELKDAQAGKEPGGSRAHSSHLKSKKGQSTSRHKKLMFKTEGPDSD
# Summary of the method: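 Endogenous p53 activity read in transiently transfected HepG2 from a cis-element-driven reporter transcript after 24 h exposure. RNA reverse-transcribed, PCR-amplified, fluorescently labelled and sized by capillary electrophoresis; gain or loss fitted against DMSO baseline.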
# [11] = BSK_3C_TissueFactor: BioMAP Diversity Plus: 3C Assay for Tissue Factor Biomarker Activity (AID 2282997); conditions: BioMAP 3C HUVEC, tissue factor biomarker readout; actives raise or lower the signal
# Summary of the method: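 Tissue Factor measured by ELISA, 24 h after treatment of primary HUVEC in the BioMAP 3C setting.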
# [12] = BSK_3C_uPAR: BioMAP Diversity Plus: 3C Assay for Urokinase-type plasminogen activator receptor (uPAR) Biomarker Activity (AID 2282998); conditions: BioMAP 3C HUVEC, uPAR biomarker ELISA; actives raise or lower the signal
# Summary of the method: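 Endothelial primary cells of human umbilical vein origin received test chemical; 24 h later uPAR was assayed by ELISA. Fitting was bidirectional, DMSO as negative control.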
# [13] = BSK_3C_VCAM1: BioMAP Diversity Plus: 3C Assay for Vascular cell adhesion molecule 1 (VCAM1) Biomarker Activity (AID 2282999); conditions: BioMAP 3C HUVEC, VCAM1 ELISA, cytokine-stimulated; actives raise or lower the signal
# Summary of the method: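 Activity fitted in both directions relative to DMSO, with ELISA measurement of the surface marker on primary HUVEC (3C) at 24 h post-treatment; parallel SRB staining (0.1% SRB, TCA-fixed, 560 nm) flagged overt cytotoxicity.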
# [14] = BSK_4H_Eotaxin3: BioMAP Diversity Plus: 4H Assay for Eotaxin 3 Biomarker Activity (AID 2283000); conditions: primary human endothelial cells (HUVEC); actives raise or lower the signal;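 as to outcome: CCL26 protein level quantified by ELISA in parallel with SRB cytotoxicity check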
# Summary of the method: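 Eotaxin-3 (CCL26) levels were measured by ELISA in HUVEC primary cultures 24 h post-dosing. Gain or loss of signal was fitted in both directions, with DMSO serving as baseline and negative control.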
# [15] = target: Hepatocyte nuclear factor 4-alpha (Homo sapiens) (UniProt P41235); test: ATG_HNF4a_TRANS: Attagene TRANS-FACTORIAL HepG2 Assay for human Hepatocyte Nuclear Factor 4 alpha (HNF4a) (AID 2282982; active = hit-call score of the fitted dose curve at least 0.9, where 1 is the maximum); conditions: HepG2 HNF4a transactivation reporter, mRNA readout
# Hepatocyte nuclear factor 4-alpha (Homo sapiens), sequence (P41235 whole entry, looked up): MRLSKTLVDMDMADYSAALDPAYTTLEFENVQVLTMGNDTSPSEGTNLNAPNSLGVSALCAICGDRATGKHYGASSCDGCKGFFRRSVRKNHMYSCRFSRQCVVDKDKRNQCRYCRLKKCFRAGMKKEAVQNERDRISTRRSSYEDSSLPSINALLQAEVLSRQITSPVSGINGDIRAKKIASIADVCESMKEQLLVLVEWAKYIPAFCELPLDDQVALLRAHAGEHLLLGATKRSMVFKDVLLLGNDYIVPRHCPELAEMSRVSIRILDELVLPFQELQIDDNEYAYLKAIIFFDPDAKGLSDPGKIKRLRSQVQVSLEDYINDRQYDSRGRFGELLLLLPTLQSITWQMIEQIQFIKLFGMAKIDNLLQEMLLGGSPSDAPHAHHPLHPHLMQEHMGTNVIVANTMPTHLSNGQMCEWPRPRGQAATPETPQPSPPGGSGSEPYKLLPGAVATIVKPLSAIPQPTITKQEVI
# Summary of the method: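 Multiplexed reporter assay: transfected HepG2, 24 h exposure, total RNA → oligo(dT) RT → PCR → 6-FAM extension → HpaI digest → CE fluorescence. DMSO = negative control.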
# [16] = target: Oxysterols receptor LXR-beta (Homo sapiens) (UniProt P55055); test: ATG_LXRb_TRANS: Attagene TRANS-FACTORIAL HepG2 Assay for human Liver X Receptor beta (LXRb) (AID 2282981; active = hit-call score of the fitted dose curve at least 0.9, where 1 is the maximum); conditions: HepG2 Attagene TRANS GAL4-LXRb reporter, mRNA
# Oxysterols receptor LXR-beta (Homo sapiens), sequence (P55055 whole entry, looked up, the tested form may be a part): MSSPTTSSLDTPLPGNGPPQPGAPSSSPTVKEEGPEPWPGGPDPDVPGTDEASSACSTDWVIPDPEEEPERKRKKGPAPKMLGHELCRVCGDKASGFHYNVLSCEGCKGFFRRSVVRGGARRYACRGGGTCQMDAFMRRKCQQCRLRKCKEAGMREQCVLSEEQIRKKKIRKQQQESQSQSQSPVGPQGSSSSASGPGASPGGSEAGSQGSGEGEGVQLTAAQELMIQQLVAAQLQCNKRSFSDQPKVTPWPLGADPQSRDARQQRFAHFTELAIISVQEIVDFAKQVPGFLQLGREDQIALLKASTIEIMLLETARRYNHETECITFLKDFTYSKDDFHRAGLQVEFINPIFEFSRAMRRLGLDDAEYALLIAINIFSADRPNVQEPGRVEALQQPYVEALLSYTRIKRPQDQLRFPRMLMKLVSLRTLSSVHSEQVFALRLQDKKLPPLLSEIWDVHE
# Summary of the method: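 After 24 h of chemical treatment, transfected HepG2 cells yield total RNA; reporter cDNA is PCR-amplified, FAM-labelled, HpaI-cut and run on capillary electrophoresis. Signal reflects chimeric LXRb-Gal4 activity on GAL4-UAS reporters.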
# [17] = ATG_M_32_TRANS: Attagene TRANS-FACTORIAL HepG2 Assay for M32 Transcription Factor (Internal Marker) (AID 2282984; active = hit-call score of the fitted dose curve at least 0.9, where 1 is the maximum;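 also: transcript level of a background control reporter unit measured by RT-PCR and capillary electrophoresis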); conditions: HepG2 Attagene TRANS M32 internal marker reporter
# Summary of the method: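 Cell-based TRANS-format assay in HepG2: exogenous chimeric GAL4 reporter units transiently expressed, compounds applied 24 h. Reporter mRNA detected by RT-PCR plus capillary electrophoresis; this readout is an internal background marker.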
# [18] = target: Glucocorticoid receptor (Homo sapiens) (UniProt P04150); test: ATG_GR_TRANS: Attagene TRANS-FACTORIAL HepG2 Assay for human Glucocorticoid Receptor (GR) (AID 2282978; active = hit-call score of the fitted dose curve at least 0.9, where 1 is the maximum;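 also: activators score as hits since higher reporter transcript over DMSO is fitted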); conditions: HepG2 Attagene TRANS GR reporter, mRNA transcription
# Glucocorticoid receptor (Homo sapiens), sequence (P04150 whole entry, looked up, the tested form may be a part): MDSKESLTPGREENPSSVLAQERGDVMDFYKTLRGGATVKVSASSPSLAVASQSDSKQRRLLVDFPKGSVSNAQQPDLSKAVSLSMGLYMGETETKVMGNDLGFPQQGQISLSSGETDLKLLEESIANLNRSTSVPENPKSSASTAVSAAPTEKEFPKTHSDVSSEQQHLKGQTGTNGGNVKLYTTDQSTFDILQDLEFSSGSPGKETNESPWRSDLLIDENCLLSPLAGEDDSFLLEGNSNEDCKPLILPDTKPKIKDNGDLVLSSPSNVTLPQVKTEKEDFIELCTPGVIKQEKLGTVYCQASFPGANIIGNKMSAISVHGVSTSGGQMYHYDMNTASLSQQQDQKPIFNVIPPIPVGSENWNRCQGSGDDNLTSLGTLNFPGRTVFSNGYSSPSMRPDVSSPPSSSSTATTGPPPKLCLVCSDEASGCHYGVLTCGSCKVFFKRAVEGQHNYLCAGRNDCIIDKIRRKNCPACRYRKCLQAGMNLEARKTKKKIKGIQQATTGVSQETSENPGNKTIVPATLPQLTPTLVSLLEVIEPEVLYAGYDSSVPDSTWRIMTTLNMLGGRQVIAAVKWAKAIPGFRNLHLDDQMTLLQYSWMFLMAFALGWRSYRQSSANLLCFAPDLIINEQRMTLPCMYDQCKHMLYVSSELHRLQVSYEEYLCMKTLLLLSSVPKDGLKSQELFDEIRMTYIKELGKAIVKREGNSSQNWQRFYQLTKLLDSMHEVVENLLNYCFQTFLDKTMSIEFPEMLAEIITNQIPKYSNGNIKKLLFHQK
# Summary of the method: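 HepG2 cells transiently transfected with multiplexed reporter units in which chimeric NR-GAL4 proteins drive GAL4-UAS reporters; 24 h compound exposure. Reporter mRNA measured by RT-PCR, 6-FAM labelling, HpaI digestion and capillary electrophoresis; gain-of-signal fitted versus DMSO.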
smiles,measurement,setting,value
CC(C)(C)CC(C)(C)c1ccc(O)c(-n2nc3ccccc3n2)c1,outcome,[1],inactive
same,outcome,[2],inactive
same,outcome,[3],inactive
same,outcome,[4],inactive
same,outcome,[5],inactive
same,outcome,[6],inactive
same,outcome,[7],inactive
same,AC50,[8],36.4 µM (active)
same,AC50,[9],78.5 µM (active)
same,outcome,[10],inactive
same,outcome,[11],inactive
same,outcome,[12],inactive
same,outcome,[13],inactive
same,outcome,[14],inactive
CCCCCCCCCCCCCCCS(=O)(=O)Oc1ccccc1,outcome,[1],inactive
same,outcome,[15],inactive
same,outcome,[2],inactive
same,outcome,[3],inactive
same,outcome,[4],inactive
same,outcome,[6],inactive
same,outcome,[7],inactive
same,outcome,[8],inactive
same,outcome,[9],inactive
same,outcome,[10],inactive
same,outcome,[11],inactive
same,outcome,[12],inactive
same,outcome,[13],inactive
same,outcome,[14],inactive
CC(O)C(=O)O (centres undefined),outcome,[1],inactive
same,outcome,[16],inactive
same,outcome,[15],inactive
same,outcome,[2],inactive
same,outcome,[17],inactive
same,outcome,[3],inactive
same,outcome,[4],inactive
same,outcome,[5],inactive
same,outcome,[6],inactive
same,outcome,[7],inactive
same,outcome,[8],inactive
same,outcome,[9],inactive
same,outcome,[10],inactive
CC#C[C@]1(O)CC[C@H]2[C@@H]3CCC4=CC(=O)CCC4=C3[C@@H](c3ccc(N(C)C)cc3)C[C@@]21C,outcome,[18],inactive
same,outcome,[1],inactive
same,outcome,[2],inactive
same,outcome,[17],inactive
same,outcome,[3],inactive
same,AC50,[4],170 µM (active)
same,outcome,[4],inactive
same,AC50,[5],153 µM (active) and 64.1 µM (active) and 34.2 µM (active)
same,outcome,[5],inactive
same,AC50,[6],160 µM (active) and 100 µM (active)
same,outcome,[6],inactive
same,AC50,[7],67.9 µM (active)
same,outcome,[7],inactive
same,AC50,[8],28.1 µM (active) [middle of 4 runs]
same,outcome,[11],inactive
same,AC50,[12],31.2 µM (active)
same,AC50,[13],32.2 µM (active)
same,AC50,[14],38.1 µM (active)
Cc1oc(-c2ccccc2)nc1CCOc1ccc(C[C@H](Nc2ccccc2C(=O)c2ccccc2)C(=O)O)cc1,outcome,[18],inactive
same,outcome,[2],inactive
same,outcome,[17],inactive
same,outcome,[3],inactive
same,AC50,[4],18.6 µM (active)
same,outcome,[5],inactive
same,AC50,[6],18 µM (active)
same,outcome,[7],inactive
same,outcome,[8],inactive
same,AC50,[9],18.2 µM (active)
same,outcome,[10],inactive
same,AC50,[11],36.7 µM (active)
same,AC50,[12],14.6 µM (active)
same,AC50,[13],33.1 µM (active)
same,AC50,[14],36.2 µM (active)
CCc1ccc(CCOc2ccc(CC3SC(=O)NC3=O)cc2)nc1 (centres undefined),outcome,[18],inactive
same,outcome,[15],inactive
same,outcome,[3],inactive
same,outcome,[4],inactive
same,outcome,[5],inactive
same,outcome,[6],inactive
same,outcome,[7],inactive
same,AC50,[8],25.6 µM (active)
same,outcome,[8],inactive
same,outcome,[9],inactive
same,outcome,[10],inactive
same,outcome,[11],inactive
same,outcome,[12],inactive
same,outcome,[13],inactive
same,outcome,[14],inactive
O=C(O)Cc1cc(I)c(Oc2cc(I)c(O)c(I)c2)c(I)c1,outcome,[18],inactive
same,outcome,[15],inactive
same,outcome,[2],inactive
same,outcome,[17],inactive
same,outcome,[3],inactive
same,outcome,[4],inactive
same,AC50,[5],47.9 µM (active) and 17.2 µM (active)
same,AC50,[6],48.6 µM (active) and 16.8 µM (active)
same,AC50,[7],105 µM (active) and 46.1 µM (active)
same,AC50,[8],17 µM (active) and 16.9 µM (active)
same,AC50,[9],34.8 µM (active) and 33.3 µM (active)
same,outcome,[10],inactive
same,AC50,[11],24.3 µM (active)
same,outcome,[12],inactive
same,outcome,[13],inactive
same,outcome,[14],inactive
O=C(OCCOCCOC(=O)c1ccccc1)c1ccccc1,outcome,[1],inactive
same,outcome,[15],inactive
same,outcome,[2],inactive
same,outcome,[3],inactive
same,outcome,[4],inactive
same,outcome,[6],inactive
same,outcome,[7],inactive
same,outcome,[8],inactive
same,outcome,[9],inactive
same,outcome,[10],inactive
same,outcome,[11],inactive
same,outcome,[12],inactive
same,outcome,[13],inactive
same,outcome,[14],inactive
